ChEMBL document CHEMBL1961873, “Compounds: GSK PKIS; Assays: Nanosyn kinase panel” (2012)

Columns and labels:
[1] = target: Sphingosine kinase 1 (Homo sapiens) (UniProt Q9NYA1); details: at 1 µM;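 further: mean SPHK1 inhibition value reported from the GSK PKIS kinase panel screen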
[2] = target: T1, Sphingosine kinase 2 (Homo sapiens) (UniProt Q9NRA0); details: at 0.1 µM
T1 sequence (whole entry): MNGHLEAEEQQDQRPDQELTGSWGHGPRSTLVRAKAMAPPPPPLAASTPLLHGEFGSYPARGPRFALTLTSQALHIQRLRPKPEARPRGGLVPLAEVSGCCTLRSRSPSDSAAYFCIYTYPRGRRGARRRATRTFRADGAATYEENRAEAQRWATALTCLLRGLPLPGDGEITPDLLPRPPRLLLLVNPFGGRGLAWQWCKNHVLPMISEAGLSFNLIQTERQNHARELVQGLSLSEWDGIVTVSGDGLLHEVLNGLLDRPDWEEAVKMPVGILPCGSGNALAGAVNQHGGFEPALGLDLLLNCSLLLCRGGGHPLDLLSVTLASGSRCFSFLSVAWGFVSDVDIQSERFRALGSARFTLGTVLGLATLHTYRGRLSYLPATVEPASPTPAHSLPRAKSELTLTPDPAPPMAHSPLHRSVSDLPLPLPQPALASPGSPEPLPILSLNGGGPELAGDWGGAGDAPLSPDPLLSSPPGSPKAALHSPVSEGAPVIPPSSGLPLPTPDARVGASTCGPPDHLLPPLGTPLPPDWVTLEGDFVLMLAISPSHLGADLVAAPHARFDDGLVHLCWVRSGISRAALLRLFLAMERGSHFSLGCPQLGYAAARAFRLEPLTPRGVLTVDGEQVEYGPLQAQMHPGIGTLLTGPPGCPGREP

[3] = target: T1, Sphingosine kinase 2 (Homo sapiens); details: at 1 µM
[4] = target: Casein kinase II subunit alpha (Homo sapiens) (UniProt P68400); details: at 0.1 µM
Casein kinase II subunit alpha (Homo sapiens), sequence (P68400 whole entry, looked up): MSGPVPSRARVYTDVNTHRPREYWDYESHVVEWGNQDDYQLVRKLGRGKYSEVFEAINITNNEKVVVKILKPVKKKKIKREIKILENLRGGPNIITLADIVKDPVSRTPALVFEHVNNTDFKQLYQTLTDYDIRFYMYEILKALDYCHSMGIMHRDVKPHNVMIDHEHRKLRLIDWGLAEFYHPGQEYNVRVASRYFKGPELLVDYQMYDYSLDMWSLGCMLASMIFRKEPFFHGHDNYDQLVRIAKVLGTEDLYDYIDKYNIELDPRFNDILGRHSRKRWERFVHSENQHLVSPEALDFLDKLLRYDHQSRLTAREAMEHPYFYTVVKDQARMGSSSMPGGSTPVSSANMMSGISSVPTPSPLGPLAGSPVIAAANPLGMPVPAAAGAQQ

[5] = target: Casein kinase II subunit alpha (Homo sapiens) (UniProt P68400); details: at 1 µM
[6] = target: T2, Inhibitor of nuclear factor kappa-B kinase subunit alpha (Homo sapiens) (UniProt O15111); details: at 0.1 µM
T2 sequence (whole entry): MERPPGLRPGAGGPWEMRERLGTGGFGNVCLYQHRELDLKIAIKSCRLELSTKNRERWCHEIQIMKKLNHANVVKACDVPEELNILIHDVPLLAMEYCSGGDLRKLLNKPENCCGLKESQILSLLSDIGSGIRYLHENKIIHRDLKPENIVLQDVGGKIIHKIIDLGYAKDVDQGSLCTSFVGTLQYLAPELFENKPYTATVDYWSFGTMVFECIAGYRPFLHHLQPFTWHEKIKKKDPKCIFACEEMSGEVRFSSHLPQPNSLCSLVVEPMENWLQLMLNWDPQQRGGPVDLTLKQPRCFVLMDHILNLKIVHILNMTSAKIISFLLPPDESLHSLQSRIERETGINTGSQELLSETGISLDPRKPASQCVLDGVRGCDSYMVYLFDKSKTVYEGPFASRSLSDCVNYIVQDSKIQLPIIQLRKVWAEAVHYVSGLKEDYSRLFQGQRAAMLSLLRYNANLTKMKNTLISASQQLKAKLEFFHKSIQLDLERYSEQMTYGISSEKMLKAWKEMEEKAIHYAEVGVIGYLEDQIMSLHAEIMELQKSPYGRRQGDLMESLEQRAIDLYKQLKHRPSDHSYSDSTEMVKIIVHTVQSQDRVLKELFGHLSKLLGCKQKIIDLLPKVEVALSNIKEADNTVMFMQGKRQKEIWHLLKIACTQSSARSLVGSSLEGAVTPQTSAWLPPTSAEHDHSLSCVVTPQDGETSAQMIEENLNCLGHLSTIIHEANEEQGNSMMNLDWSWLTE

[7] = target: T2, Inhibitor of nuclear factor kappa-B kinase subunit alpha (Homo sapiens); details: at 1 µM
[8] = target: T3, Inhibitor of nuclear factor kappa-B kinase subunit beta (Homo sapiens) (UniProt O14920); details: at 0.1 µM
T3 sequence (whole entry): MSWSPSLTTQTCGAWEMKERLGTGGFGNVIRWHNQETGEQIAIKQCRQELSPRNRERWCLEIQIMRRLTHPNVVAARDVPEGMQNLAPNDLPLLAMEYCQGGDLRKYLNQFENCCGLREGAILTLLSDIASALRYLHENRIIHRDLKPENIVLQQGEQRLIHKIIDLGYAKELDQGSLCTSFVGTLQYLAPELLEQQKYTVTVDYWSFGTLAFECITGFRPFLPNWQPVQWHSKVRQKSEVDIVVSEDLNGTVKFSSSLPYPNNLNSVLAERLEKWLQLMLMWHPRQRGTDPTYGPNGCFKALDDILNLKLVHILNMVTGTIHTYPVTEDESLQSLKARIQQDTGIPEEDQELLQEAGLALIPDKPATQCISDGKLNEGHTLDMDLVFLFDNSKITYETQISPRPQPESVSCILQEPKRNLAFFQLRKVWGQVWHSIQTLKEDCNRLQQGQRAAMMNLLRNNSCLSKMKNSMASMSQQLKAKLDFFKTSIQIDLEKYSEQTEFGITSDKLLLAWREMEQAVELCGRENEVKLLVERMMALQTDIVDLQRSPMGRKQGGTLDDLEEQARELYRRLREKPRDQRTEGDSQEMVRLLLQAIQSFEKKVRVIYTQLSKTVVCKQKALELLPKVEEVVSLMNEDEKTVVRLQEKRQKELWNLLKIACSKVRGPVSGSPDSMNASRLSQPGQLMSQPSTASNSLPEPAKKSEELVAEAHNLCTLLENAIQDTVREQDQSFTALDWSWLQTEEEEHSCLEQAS

[9] = target: T3, Inhibitor of nuclear factor kappa-B kinase subunit beta (Homo sapiens); details: at 1 µM
[10] = target: T4, Inhibitor of nuclear factor kappa-B kinase subunit epsilon (Homo sapiens) (UniProt Q14164); details: at 0.1 µM
T4 sequence (whole entry): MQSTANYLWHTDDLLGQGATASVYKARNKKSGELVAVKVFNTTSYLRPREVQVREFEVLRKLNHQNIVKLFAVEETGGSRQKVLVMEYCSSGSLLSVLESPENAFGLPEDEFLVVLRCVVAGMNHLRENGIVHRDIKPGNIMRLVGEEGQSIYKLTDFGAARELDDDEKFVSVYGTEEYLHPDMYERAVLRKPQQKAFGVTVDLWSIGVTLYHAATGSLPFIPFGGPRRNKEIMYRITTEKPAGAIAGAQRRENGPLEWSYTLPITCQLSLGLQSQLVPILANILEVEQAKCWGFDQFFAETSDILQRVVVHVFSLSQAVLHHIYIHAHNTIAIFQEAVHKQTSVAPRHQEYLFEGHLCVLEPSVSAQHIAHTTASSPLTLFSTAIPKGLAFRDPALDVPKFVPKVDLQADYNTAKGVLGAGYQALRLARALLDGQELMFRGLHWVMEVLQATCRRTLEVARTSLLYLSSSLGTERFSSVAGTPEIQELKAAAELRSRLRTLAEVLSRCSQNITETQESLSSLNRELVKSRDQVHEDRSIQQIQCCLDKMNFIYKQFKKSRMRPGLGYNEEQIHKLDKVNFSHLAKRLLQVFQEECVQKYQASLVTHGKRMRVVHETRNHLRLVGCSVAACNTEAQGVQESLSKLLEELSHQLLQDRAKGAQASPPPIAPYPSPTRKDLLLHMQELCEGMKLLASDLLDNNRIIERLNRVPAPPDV

[11] = target: T4, Inhibitor of nuclear factor kappa-B kinase subunit epsilon (Homo sapiens); details: at 1 µM
[12] = target: T5, Serine/threonine-protein kinase Nek1 (Homo sapiens) (UniProt Q96PY6); details: at 0.1 µM
T5 sequence (whole entry): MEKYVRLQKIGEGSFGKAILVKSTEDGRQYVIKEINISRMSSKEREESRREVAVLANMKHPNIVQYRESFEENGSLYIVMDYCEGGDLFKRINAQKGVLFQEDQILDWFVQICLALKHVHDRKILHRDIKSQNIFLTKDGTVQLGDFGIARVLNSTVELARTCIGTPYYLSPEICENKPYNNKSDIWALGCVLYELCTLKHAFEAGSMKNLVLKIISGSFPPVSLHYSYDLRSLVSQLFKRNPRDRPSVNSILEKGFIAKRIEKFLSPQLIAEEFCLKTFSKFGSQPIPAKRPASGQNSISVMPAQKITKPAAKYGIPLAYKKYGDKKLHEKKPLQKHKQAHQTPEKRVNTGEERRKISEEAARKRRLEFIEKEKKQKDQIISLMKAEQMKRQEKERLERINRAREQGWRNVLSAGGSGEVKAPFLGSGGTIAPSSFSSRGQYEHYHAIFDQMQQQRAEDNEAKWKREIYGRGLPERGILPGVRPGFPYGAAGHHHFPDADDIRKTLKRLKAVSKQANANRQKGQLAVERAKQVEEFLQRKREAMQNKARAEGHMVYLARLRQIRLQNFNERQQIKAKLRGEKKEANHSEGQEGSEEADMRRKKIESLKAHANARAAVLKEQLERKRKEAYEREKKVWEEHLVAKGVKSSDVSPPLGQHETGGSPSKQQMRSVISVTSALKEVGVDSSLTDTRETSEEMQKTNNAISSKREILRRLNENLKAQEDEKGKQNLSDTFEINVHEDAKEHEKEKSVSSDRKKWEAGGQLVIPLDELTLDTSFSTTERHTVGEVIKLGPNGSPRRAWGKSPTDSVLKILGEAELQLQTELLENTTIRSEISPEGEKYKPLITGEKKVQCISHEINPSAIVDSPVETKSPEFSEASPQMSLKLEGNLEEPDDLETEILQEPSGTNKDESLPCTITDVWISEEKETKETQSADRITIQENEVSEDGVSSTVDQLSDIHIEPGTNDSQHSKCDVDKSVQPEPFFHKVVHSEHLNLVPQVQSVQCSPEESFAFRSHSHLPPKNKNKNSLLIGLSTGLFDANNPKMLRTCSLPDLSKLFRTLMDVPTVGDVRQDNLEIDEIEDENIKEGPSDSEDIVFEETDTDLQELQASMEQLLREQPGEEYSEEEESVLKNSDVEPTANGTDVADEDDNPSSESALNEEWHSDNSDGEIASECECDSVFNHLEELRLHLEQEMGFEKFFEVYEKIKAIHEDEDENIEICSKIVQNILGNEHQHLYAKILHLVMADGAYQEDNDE

[13] = target: T5, Serine/threonine-protein kinase Nek1 (Homo sapiens); details: at 1 µM
[14] = target: T6, Serine/threonine-protein kinase Nek2 (Homo sapiens) (UniProt P51955); details: at 0.1 µM
T6 sequence (whole entry): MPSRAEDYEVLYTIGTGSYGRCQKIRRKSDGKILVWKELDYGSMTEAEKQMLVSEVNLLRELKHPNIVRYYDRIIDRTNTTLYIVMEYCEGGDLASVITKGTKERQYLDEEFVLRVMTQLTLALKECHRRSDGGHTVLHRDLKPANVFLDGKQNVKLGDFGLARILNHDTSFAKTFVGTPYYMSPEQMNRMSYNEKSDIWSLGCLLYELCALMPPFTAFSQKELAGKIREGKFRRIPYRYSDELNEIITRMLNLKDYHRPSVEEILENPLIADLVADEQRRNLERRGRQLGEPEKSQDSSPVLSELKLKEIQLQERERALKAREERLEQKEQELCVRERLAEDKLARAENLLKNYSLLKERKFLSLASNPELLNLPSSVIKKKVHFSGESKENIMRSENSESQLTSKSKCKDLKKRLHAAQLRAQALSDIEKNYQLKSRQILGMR

[15] = target: T6, Serine/threonine-protein kinase Nek2 (Homo sapiens); details: at 1 µM
[16] = target: Serine/threonine-protein kinase Nek6 (Homo sapiens) (UniProt Q9HC98); details: at 0.1 µM
Serine/threonine-protein kinase Nek6 (Homo sapiens), sequence (Q9HC98 whole entry): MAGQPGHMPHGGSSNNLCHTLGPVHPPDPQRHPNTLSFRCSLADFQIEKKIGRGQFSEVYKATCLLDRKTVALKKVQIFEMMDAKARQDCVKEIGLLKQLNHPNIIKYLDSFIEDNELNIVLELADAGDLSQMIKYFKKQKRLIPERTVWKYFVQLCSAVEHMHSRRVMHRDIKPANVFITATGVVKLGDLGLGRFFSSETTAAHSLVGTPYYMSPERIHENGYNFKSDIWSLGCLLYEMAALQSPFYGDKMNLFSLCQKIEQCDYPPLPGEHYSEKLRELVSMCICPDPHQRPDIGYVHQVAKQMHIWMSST

[17] = target: Serine/threonine-protein kinase Nek6 (Homo sapiens) (UniProt Q9HC98); details: at 1 µM
[18] = target: Serine/threonine-protein kinase Nek7 (Homo sapiens) (UniProt Q8TDX7); details: at 0.1 µM
Serine/threonine-protein kinase Nek7 (Homo sapiens), sequence (Q8TDX7 whole entry, looked up): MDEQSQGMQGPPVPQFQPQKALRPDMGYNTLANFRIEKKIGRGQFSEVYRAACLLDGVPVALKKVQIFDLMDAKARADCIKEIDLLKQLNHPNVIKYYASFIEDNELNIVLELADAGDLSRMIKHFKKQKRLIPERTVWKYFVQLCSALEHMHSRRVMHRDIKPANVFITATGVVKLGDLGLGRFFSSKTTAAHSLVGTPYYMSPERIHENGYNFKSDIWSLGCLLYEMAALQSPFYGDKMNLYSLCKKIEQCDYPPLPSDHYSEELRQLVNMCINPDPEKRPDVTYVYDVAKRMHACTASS

[19] = target: Serine/threonine-protein kinase Nek7 (Homo sapiens) (UniProt Q8TDX7); details: at 1 µM
[20] = target: T7, Serine/threonine-protein kinase Nek9 (Homo sapiens) (UniProt Q8TD19); details: at 0.1 µM;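 further: reported value is the mean percent inhibition of NEK9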
T7 sequence (whole entry): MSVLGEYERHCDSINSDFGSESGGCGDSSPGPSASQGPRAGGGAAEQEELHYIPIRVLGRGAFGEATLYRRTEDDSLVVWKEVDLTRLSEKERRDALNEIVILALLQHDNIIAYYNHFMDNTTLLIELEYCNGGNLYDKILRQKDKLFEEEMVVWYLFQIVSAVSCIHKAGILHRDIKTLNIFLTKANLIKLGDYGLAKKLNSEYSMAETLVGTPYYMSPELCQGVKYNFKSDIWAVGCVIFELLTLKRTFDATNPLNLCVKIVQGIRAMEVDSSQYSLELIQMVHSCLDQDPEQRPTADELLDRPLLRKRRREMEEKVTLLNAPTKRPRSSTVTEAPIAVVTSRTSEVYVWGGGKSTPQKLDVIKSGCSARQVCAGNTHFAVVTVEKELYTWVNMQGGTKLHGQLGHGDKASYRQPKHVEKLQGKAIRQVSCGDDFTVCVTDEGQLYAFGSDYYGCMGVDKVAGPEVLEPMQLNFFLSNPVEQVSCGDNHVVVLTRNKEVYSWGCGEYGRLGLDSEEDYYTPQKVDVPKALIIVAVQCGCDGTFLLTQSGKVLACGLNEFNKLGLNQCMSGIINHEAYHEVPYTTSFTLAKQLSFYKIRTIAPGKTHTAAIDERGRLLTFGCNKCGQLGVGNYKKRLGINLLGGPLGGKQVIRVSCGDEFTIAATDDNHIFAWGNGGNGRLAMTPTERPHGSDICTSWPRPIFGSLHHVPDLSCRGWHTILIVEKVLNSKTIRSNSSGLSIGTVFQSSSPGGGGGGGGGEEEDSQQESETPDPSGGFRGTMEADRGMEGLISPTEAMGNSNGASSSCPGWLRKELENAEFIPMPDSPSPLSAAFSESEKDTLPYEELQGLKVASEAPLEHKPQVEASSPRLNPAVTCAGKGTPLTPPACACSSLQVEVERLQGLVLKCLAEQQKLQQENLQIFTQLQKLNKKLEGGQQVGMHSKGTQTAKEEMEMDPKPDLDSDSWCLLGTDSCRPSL

Sphingosine kinase 1 (Homo sapiens), sequence (Q9NYA1 whole entry): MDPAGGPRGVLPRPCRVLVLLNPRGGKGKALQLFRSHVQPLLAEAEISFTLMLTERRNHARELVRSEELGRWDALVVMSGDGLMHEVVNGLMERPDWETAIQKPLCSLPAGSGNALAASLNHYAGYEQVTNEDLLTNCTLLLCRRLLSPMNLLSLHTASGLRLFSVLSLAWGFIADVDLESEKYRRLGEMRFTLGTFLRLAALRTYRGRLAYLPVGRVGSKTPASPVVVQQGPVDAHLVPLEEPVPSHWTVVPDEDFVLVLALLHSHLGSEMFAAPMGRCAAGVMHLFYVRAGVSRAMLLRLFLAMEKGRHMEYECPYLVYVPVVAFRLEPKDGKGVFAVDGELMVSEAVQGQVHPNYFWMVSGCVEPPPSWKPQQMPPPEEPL

## COc1cc(Nc2ncc3c(C)nc(-c4cccc(C(F)(F)F)c4)n3n2)cc(OC)c1OC
[1]
  inhibition: -1.99%
[2]
  inhibition: 0.44%
[3]
  inhibition: -3.1%
[4]
  inhibition: 9.99%
[5]
  inhibition: 43.1%
[6]
  inhibition: -0.47%
[7]
  inhibition: 4.04%
[8]
  inhibition: 3.58%
[9]
  inhibition: 3.21%
[10]
  inhibition: 10.6%
[11]
  inhibition: 18.9%
[12]
  inhibition: 4.76%
[13]
  inhibition: 21.8%
[14]
  inhibition: 7.77%
[15]
  inhibition: 37.5%
[16]
  inhibition: 4.4%
[17]
  inhibition: 9.1%
[18]
  inhibition: 5.91%
[19]
  inhibition: 10.5%
[20]
  inhibition: 54.9%

## CCc1nccc2c1nc(-c1nonc1N)n2CC
[1]
  inhibition: -1.61%
[2]
  inhibition: 1.28%
[3]
  inhibition: 1.35%
[4]
  inhibition: 0.7%
[5]
  inhibition: -1.05%
[6]
  inhibition: 2.04%
[7]
  inhibition: -4.71%
[8]
  inhibition: 0.02%
[9]
  inhibition: -1.22%
[10]
  inhibition: 0.57%
[12]
  inhibition: 0.36%
[13]
  inhibition: 1.55%
[14]
  inhibition: 0.45%
[15]
  inhibition: 0.31%
[16]
  inhibition: 0.37%
[17]
  inhibition: 0.82%
[18]
  inhibition: 2.57%
[19]
  inhibition: 1.72%
[20]
  inhibition: 0.19%
